Laboratory results from PubChem BioAssay AID504445 (The Scripps Research Institute Molecular Screening Center, 2011).
This is one part of the list. The source made the active and inactive calls.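 Rule for the calls: active = mean inhibition over triplicate wells above a set limit taken from the primary lipase screen (cut at about 34% in these data); inactive = the rest.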

molecular target: Diacylglycerol lipase-beta (Homo sapiens) (UniProt Q8NCG7); assay: human DAGLB lipase activity inhibition – biochemical, fluorescence, HEK293T membranes, confirmation (AID 504445); details: HEK293T DAGLB membrane lysate, EnzChek fluorogenic substrate; at 5.17 µM; hits give high values;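 note: 0% = DAGLB with DMSO and 100% = wells lacking DAGLB enzyme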
Sequence (Q8NCG7 whole entry, looked up): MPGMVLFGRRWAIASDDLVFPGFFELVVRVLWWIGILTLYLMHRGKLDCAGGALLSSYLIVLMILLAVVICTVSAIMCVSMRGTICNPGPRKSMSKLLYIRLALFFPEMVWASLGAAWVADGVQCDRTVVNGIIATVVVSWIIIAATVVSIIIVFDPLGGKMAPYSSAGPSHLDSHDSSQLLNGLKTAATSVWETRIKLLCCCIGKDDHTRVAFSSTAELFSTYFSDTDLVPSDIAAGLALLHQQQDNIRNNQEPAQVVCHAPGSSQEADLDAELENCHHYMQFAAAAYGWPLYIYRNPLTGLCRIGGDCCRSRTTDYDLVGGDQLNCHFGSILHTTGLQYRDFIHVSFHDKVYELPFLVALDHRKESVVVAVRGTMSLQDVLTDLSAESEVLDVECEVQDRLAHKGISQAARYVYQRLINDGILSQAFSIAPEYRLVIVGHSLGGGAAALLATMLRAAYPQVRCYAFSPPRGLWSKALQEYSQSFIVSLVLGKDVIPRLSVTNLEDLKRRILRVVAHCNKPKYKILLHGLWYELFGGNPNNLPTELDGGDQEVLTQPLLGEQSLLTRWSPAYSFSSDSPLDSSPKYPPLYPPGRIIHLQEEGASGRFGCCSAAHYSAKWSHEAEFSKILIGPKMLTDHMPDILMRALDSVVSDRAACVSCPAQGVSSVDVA

inhibition, inactive:
Cc1ccc(S(=O)(=O)/N=C2\C=C(NS(=O)(=O)c3ccc(C)cc3)C(=O)c3ccccc32)cc1 18.2%
O=C(Oc1cccc(N2C(=O)C3C4c5ccccc5C(c5ccccc54)C3C2=O)c1)c1ccco1 (configuration not stated) 31.9%
COc1ccc(Br)cc1/C=N/Nc1ccc(S(=O)(=O)Nc2ccccc2C(=O)O)cc1[N+](=O)[O-] 27.4%
Cc1ccc(/C=N/NC(=O)C(NC(=O)c2ccccc2)c2n[nH]c(=O)c3ccccc23)cc1 (configuration not stated) 27.9%

inhibition, active:
Cc1oc2cc([N+](=O)[O-])c(O)c([N+](=O)[O-])c2c1C(=O)c1ccc(Br)cc1 49.9%
O=C(NNc1c2ccccc2nc2ccccc12)c1cc2ccccc2cc1O 63.4%
COc1cccc(/C=N/Nc2ccc(S(=O)(=O)Nc3ccccc3C(=O)O)cc2[N+](=O)[O-])c1O 49.7%
